Screens deposited in PubChem BioAssay by Milwaukee Institute for Drug Discovery.
This is a sample that favours compounds with a hit; in the whole collection about 6.9% have one here.
HCV NS3h FP: hepatitis C NS3 helicase inhibition, primary screen; inhibition, % at 100 µM; NS3h Cy5-dT15 DNA binding, fluorescence polarization; 1.6% of 16,000 active;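 active = inhibition above the average over every tested compound plus 3 SD, cut at about 40% in these data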
Cy5 interf NS3h: Cy5 fluorescence interference, HCV helicase counter-screen; Cy5-dT15 DNA with NS3h; actives lie on both sides; signal over control mean, under 1 quenches; fluorescence interference ratio at 100 µM; 6% of 16,000 active;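 active = compound fluorescence over control fluorescence at most 0.8, a quencher, or at least a set upper limit, an enhancer; inactive = ratio between 0.8 and the set upper limit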
Starred values were filed as active, the others as inactive.

SMILES | HCV NS3h FP | Cy5 interf NS3h
COc1ccc(/C=C2\C(=O)ON=C2C)cc1 | 12 | 1.1
COc1ccc(N2C(=O)CC(Cc3ccccc3OC)C2=O)cc1 (stereo not given) | 4 | 1
Cc1cc([N+](=O)[O-])ccc1-c1ccc(C(=O)Nc2ccc(Cl)cn2)o1 | -14 | 0.77*
O=C1S/C(=C\c2ccc(Br)o2)C(=O)N1c1ccc(Cl)cc1 | 4 | 0.91
Cc1ccc(C(=O)NCCCNc2ccc([N+](=O)[O-])cc2Cl)cc1 | 4 | 1
Cc1cccc(C)c1NC(=O)CO/N=C(/N)c1nonc1N | 15 | 0.71*
Cc1ccc(-c2ccc(/C=C3\C(=O)NN(c4ccccc4)C3=O)o2)c([N+](=O)[O-])c1 | 25 | 0.92
COC(=O)c1ccc(-c2ccc(/C=C3/SC(=S)N(C)C3=O)o2)cc1 | -7 | 0.88
C=CCN1C(=O)/C(=C\c2ccc(Br)c([N+](=O)[O-])c2)SC1=S | 18 | 0.65*
Cc1ccc(CN2CCN(S(C)(=O)=O)CC2)cc1 | 8 | 0.68*
O=C(/C=C/c1ccc(S(=O)(=O)Nc2ccccc2)cc1)C1C(=O)c2ccccc2C1=O | -38 | 0.47*
O=C(CCN1C(=O)/C(=C/c2ccc(Cl)cc2)SC1=S)Nc1nccs1 | 13 | 1
Cc1ccccc1-c1cc2nc(C)c(Cl)c(=O)n2[nH]1 | -1 | 1
Cc1ccccc1OCCNC(=O)Cc1cccc2ccccc12 | 20 | 0.99
Clc1ccc(/C=N\n2cnnc2)cc1 | 1 | 1.1
CCOc1ccc(S(=O)(=O)N2CCOCC2)cc1 | 1 | 1.1
CC(C)Oc1ccc(/C=C(/NC(=O)c2ccccc2)C(=O)NCCCO)cc1 | 2 | 1.2
O=C(Nc1nccs1)c1cccc(N2C(=O)c3ccccc3C2=O)c1 | -41 | 1.2*
CCc1ccc(NC(=O)c2ccc(Cl)cc2Cl)cc1 | 21 | 1.1
Cn1c2ccccc2c2cc(C3Nc4ccccc4C(=O)N3Cc3ccccc3)ccc21 (stereo not given) | 1 | 0.94
CCN(CC)CCNc1ccc(Nc2ccnc3cc4ccccc4cc23)cc1 | 7 | 0.58*
Cc1ccc(COc2ccccc2C=C2C(=O)NC(=S)NC2=O)cc1 | 19 | 0.95
COC(=O)c1ccccc1NC(=O)c1ccccc1NC(=O)c1ccc(OC)cc1 | 9 | 1
O=C(NC(=S)Nc1ccc(Cc2ccncc2)cc1)c1ccccc1 | 36 | 0.93
CCOc1cc(/C=C2/SC(=S)N(C)C2=O)ccc1OCc1ccccc1Cl | 12 | 1.2*
SMILES | HCV NS3h FP | Cy5 interf NS3h
O=C(O)c1cccc(C(=O)O)c1N(c1ccccc1)c1ccccc1 | 3 | 1
COc1ccc(N2C(=O)/C(=C\c3ccccc3C)SC2=S)cc1 | 10 | 1.2*
COc1ccc(NCC2OCc3ccccc3CO2)cc1 | -3 | 1
O=C1NN(c2ccccc2)C(=O)/C1=C/c1cccc(Cl)c1Cl | 47* | 0.99
COc1cc([N+](=O)[O-])ccc1-c1ccc(/C=C2\C(=O)NC(=S)N(c3ccc(C)cc3)C2=O)o1 | 23 | 1.1
COc1ccc(C2CC(C(F)(F)F)n3ncc(C(=O)O)c3N2)cc1OC (stereo not given) | -10 | 1
N/C(Cc1ccc([N+](=O)[O-])cc1)=N/OC(=O)COc1ccc2ccccc2c1 | 13 | 1
COc1cc(Br)c(C2C3=C(CC(C)(C)CC3=O)OC3=C2C(=O)CC(C)(C)C3)cc1OC | 9 | 0.77*
Cc1nn2c3ccccc3n(C)c2c1C(=O)/C=C/c1ccccc1 | 14 | 1
CC1=C(C(=O)Nc2ccc(C)c(Cl)c2)C(c2cccc([N+](=O)[O-])c2)NC(=O)N1 (stereo not given) | 1 | 0.9
COc1ccc(C2C(=C(O)c3ccccc3)C(=O)C(=O)N2c2cccc([N+](=O)[O-])c2)cc1OC (stereo not given) | -5 | 0.99
COc1ccc2nc(SCC(=O)Nc3ccccc3)[nH]c2c1 | 4 | 0.95
CCOc1ccc(NC(=S)NC(=O)/C=C/c2ccc(OC)c(OC)c2)c([N+](=O)[O-])c1 | -6 | 0.8*
O=C(CN1C(=O)c2ccccc2C1=O)N1CCCCCC1 | 5 | 1
COc1ccc(-c2nnc(Nc3ccc4c(c3)nc(C)n4C)c3ccccc23)cc1 | 5 | 0.93
COc1ccccc1N1CCN(C(=O)c2ccc(N(C)C)cc2)CC1 | -2 | 0.66*
O=C1c2ccccc2C(=O)N1N1C(=O)c2cccc([N+](=O)[O-])c2C1=O | 2 | 1
C=CCN1C(=O)/C(=C\c2ccc(C=O)cc2)SC1=S | 10 | 1.1
COc1ccc(N)cc1-n1c(C)ccc1C | 4 | 0.4*
CC(C)(c1cc(Cl)cc(Cl)c1)N1C(=O)C2=C(CCCC2)C1=O | 8 | 0.88
COc1ccc2occ(C(=O)c3ccc([N+](=O)[O-])cc3)c2c1 | 5 | 1
CCc1ccc(S(=O)(=O)Nc2cc(-c3c(O)ccc4ccccc34)c(O)c3ccccc23)cc1 | 9 | 0.78*
Cc1ccc(C2CC(C(F)(F)F)n3ncc(C(=O)N4CCN(c5ccc(F)cc5)CC4)c3N2)cc1 (stereo not given) | 3 | 0.63*
O=C(O/N=C(\c1ccncc1)c1ccc([N+](=O)[O-])cc1)c1ccccc1F | 12 | 0.99
CCC1CCc2c(sc(NC(=O)CCC(=O)O)c2C#N)C1 (stereo not given) | 5 | 1.1
SMILES | HCV NS3h FP | Cy5 interf NS3h
NC(=O)c1ccc(NC(=O)CCC(=O)O)cc1 | 1 | 1.1
COc1cccc(CCNC2CC(=O)N(c3ccc(C)cc3)C2=O)c1 (stereo not given) | -1 | 1.1
CS(=O)(=O)N1CCN(Cc2ccc(Cl)cc2)CC1 | -14 | 1.1
CCSc1nc2ccccc2n1Cc1ccc(OC)c([N+](=O)[O-])c1 | 17 | 0.99
CCOC(=O)c1sc(NC(=O)c2ccc(Cl)cc2Cl)nc1C | 9 | 0.64*
CN1CCN(C(=O)c2cnn3c2NC(c2ccc(Br)cc2)CC3C(F)(F)F)CC1 (stereo not given) | 2 | 1
CC(N=C(NS(=O)(=O)c1ccccc1)c1ccccc1)C(=O)O (stereo not given) | -15 | 1
O=C(O)CCCC(=O)Nc1ccccc1 | -9 | 0.89
O=C1N=c2ccccc2=C1c1sc(=S)n(-c2ccc(C(=O)O)cc2)c1O | 2 | 1.2*
CN1C(=O)C(=O)c2cc(Br)ccc21 | 10 | 0.74*
O=C(c1nn2c(c1Br)NC(c1cccs1)CC2C(F)(F)F)N1CCCc2ccccc21 (stereo not given) | 14 | 0.7*
O=C1C(=O)N(c2nc3ccccc3s2)C(c2ccccc2F)C1=C(O)c1ccccc1 (stereo not given) | 6 | 0.95
CN(C)c1ccc(NC(=O)c2ccccc2Cl)cc1 | 10 | 1.1
COc1ccc(C(=O)/C=C/c2ccc(-c3cccc(Cl)c3Cl)o2)cc1 | 5 | 1.1
Cc1ccc(C(=O)N/C(=C\c2ccc(Cl)cc2)C(=O)NCc2ccncc2)cc1 | 5 | 0.89
COc1ccc(N2C(=O)C=C(Nc3ccccc3)C2=O)cc1 | 15 | 0.87
COc1ccc(-c2ccc(/C=C3/C(=O)NN(c4ccc(C)c(Cl)c4)C3=O)o2)c([N+](=O)[O-])c1 | 17 | 0.92
O=C(/C=C/c1cccc(C(F)(F)F)c1)Nc1ccccc1Cl | -9 | 0.98
COc1cc(/C=N\n2nnnc2N)ccc1OCc1c(C)no[n+]1[O-] | 12 | 1.1
COc1ccc(C2CC(C(F)(F)F)n3ncc(C(=O)N4CCN(Cc5ccccc5)CC4)c3N2)cc1OC (stereo not given) | 9 | 0.61*
NC(=O)c1ccc[n+](CC(=O)c2cc3ccccc3oc2=O)c1 | -7 | 0.6*
